# Compound activity deposited in PubChem by Johns Hopkins Ion Channel Center.
# Shown are actives, neighbours in structure and some others; about 1.6% of the full set was active somewhere.
# KCNQ2 inh: KCNQ2 (rat) channel inhibition | B-score at 10 µM | O88943 | CHO-K1 KCNQ2, FluxOR thallium flux, 20 min; hits give low values | AID 2156 | actives 1.1% (n = 310,000);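 active = fluorescence ratio B-score at most minus 3 library SDs, with starting brightness B-score within 2 library SDs, cut at about -5.5 in these data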
# Target sequence (O88943 whole entry, looked up): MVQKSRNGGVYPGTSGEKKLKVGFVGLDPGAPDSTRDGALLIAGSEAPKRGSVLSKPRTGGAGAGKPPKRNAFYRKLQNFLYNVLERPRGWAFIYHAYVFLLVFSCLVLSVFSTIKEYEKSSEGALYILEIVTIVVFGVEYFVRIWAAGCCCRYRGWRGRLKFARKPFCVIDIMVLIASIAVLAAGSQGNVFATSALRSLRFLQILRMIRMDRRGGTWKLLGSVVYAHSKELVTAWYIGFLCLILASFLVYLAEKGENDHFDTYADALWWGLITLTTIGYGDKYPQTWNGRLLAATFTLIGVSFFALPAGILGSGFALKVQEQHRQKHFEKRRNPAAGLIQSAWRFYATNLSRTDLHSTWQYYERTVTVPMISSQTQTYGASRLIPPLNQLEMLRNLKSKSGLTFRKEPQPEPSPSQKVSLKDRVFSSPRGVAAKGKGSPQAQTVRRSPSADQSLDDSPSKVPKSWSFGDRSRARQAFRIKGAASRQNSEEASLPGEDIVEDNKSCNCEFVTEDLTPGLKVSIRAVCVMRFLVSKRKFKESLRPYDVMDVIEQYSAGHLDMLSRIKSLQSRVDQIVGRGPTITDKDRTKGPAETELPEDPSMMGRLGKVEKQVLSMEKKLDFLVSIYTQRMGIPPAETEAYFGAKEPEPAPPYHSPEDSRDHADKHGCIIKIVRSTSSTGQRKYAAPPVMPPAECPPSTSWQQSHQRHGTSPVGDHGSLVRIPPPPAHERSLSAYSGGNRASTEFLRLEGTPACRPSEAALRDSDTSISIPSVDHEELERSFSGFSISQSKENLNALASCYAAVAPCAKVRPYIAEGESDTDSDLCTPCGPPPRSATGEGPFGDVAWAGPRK
# KCNQ2 enhance: KCNQ2 (rat) channel potentiation. O88943. actives 0.54% (n = 310,000). B-score at 10 µM. CHO-K1 KCNQ2, FluxOR thallium flux fluorescence; hits give high values;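 active = fluorescence ratio B-score at least 3 SD of library B-scores, with initial fluorescence B-score within 3 of them, cut at about 5.3 in these data; same plate scores as AID 2156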;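 also: B-score of peak minus minimum over baseline fluorescence ratio after K+ and Tl+ stimulus; positive B-score means potentiation of KCNQ2 with more thallium influx and brighter signal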
# Kir21 conf inh: confirmation of mouse Kir2.1 potassium channel inhibitors | actives 41% (n = 2,300) | Tl flux remaining, % of negative control (hits give low values), % at 10 µM | Kir2.1-expressing cells, FluxOR thallium flux fluorescence; hits give low values | AID 2032 | shares compounds with KCNQ2 enhance;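 active = Primary-screen hit whose thallium flux fell at least 3 control SD below untreated wells in both duplicates, with normal baseline fluorescence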;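 also: 0% = blank wells without stimulus and 100% = stimulated no-compound controls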
# HEK293 ctr: counter-screen for Kir2.1 inhibitors: effect in parental HEK293 cells; shares compounds with KCNQ2 enhance; FluxOR thallium flux fluorescence; 0% = unstimulated blank wells; FluxOR signal as % of negative control (100 = no effect), % at 10 µM; actives 19% (n = 2,300); AID 2105;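 active = dye signal at least 3 control SD above or below untreated wells in both duplicates, raw fluorescence within 3, either direction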;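 also: percent is based on the flux ratio of peak minus minimum fluorescence over baseline F0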
# CHO-K1 ctr: alters thallium flux in parental CHO-K1 cells, KCNQ2 counter-screen; shares compounds with KCNQ2 enhance; FluxOR thallium flux fluorescence; zero = vehicle mean+3SD, 100% = vehicle-minus-blank window; activity increase over 3SD of controls, % at 10 µM; actives 43% (n = 1,200); AID 2282;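 active = signal rise of at least 3 SD above the untreated control mean, in both duplicate wells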;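 also: counter screen of KCNQ2 potentiator hits so any rise reflects channel-independent effects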
# KCNQ1 pot spec: human KCNQ1 counter-target activity of KCNQ2 potentiators; shares compounds with KCNQ2 enhance; CHO KCNQ1 stable, FluxOR thallium flux fluorescence; beyond 3SD, as % of vehicle-control signal; activation over 3SD threshold, % at 10 µM; actives 28% (n = 1,200);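 active = fluorescence ratio rise of at least 3 SD of vehicle wells above their mean, in both replicate wells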;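 also: 0% = vehicle mean plus 3 SD and 100% = vehicle minus unstimulated blank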
# KCNQ2 pot confirm: rat KCNQ2 channel potentiator confirmation; CHO-KCNQ2 cells, FluxOR thallium flux fluorescence; shares compounds with KCNQ2 enhance; actives 68% (n = 1,200); potentiation, less the hit threshold, % at 10 µM;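 active = fluorescence ratio rising 3 SD or more over the vehicle control mean in both replicates, plus primary screen hit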;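 also: peak minus minimum thallium fluorescence divided by baseline after K/Tl stimulus; 0% = vehicle mean plus 3 SD and 100% = vehicle minus unstimulated blank difference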
# Kir2-1 sel: mouse Kir2.1 off-target activity of KCNQ2 potentiators. shares compounds with KCNQ2 enhance. HEK293 Kir2.1, FluxOR thallium flux fluorescence. activity over 3SD threshold, % at 10 µM. actives 2% (n = 1,200);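 active = fluorescence ratio rise of at least 3 SD above the vehicle-control mean, seen in both replicates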;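 also: 0% = vehicle mean plus 3 SD and 100% = vehicle minus no-stimulus blank window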
# KCNQ2 W236L pot: KCNQ2 potentiators acting on retigabine-insensitive rat KCNQ2 W236L mutant; actives 10% (n = 940); current increase over 3SD of negative controls (%), hits give high values, % at 25 µM; CHO KCNQ2-W236L, automated patch clamp current; shares compounds with KCNQ2 enhance;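 active = current increase at least 3 SD of the untreated controls above them in both duplicate recordings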
# The depositor's hits bear a star; i = inactive; . = no result shown.
SMILES,KCNQ2 inh,KCNQ2 enhance,Kir21 conf inh,HEK293 ctr,others
COc1ccc(C(=O)N2CCn3c2nc2ccccc23)cc1,i,.,.,.,
C[C@@H]1C(=O)OC[C@H]1NC(=O)OCc1ccccc1,i,0.56,.,.,
Cc1ccc(C)c(Cn2c3ccccc3c3cnn(CC(=O)NCCCN4CCCCC4)c(=O)c32)c1,i,0.21,60.5%*,i,
Cc1cc(Cl)c(S(N)(=O)=O)cc1OCC(=O)NC1CCCCC1,i,.,.,.,
CC(=O)Nc1cccc(-c2nc3ccccc3[nH]2)c1,i,1.59,.,.,
Cc1cc(C(=O)c2ccccc2)c(NC(=O)CCl)s1,i,.,.,.,
Cc1cc(C)c(S(=O)(=O)N2CCC(C(=O)NCc3ccc(Cl)cc3Cl)CC2)c(C)c1,i,6.04*,i,i,CHO-K1 ctr=-4.7;KCNQ1 pot spec=-51.5;KCNQ2 pot confirm=-2.5;Kir2-1 sel=-35.9
CC1=C(C(=O)O)N2C(=O)C(NC(=O)c3ccccc3Cl)C2SC1 (centres undefined),i,12.6*,i,i,CHO-K1 ctr=4.5*;KCNQ1 pot spec=-23.5;KCNQ2 pot confirm=-8.6;Kir2-1 sel=-32.1
COc1ccc(C(=O)NNC(=O)C(=O)Nc2ccc(C)cc2)cc1,i,27.8*,i,234.0%*,CHO-K1 ctr=5.7*;KCNQ1 pot spec=-5.9;KCNQ2 pot confirm=7.6*;Kir2-1 sel=-28.8;KCNQ2 W236L pot=i
c1ccc(SCCCCNC2CCCC2)cc1,i,1.17,.,.,
Cc1cccc(CS(=O)(=O)c2ncc(Cl)c(C(=O)Nc3nnc(C(C)C)s3)n2)c1,i,13.4*,.,.,CHO-K1 ctr=-9.5;KCNQ1 pot spec=-5.7;KCNQ2 pot confirm=98.7*;Kir2-1 sel=-64.2;KCNQ2 W236L pot=49.0%*
C=CCn1c(SCC(=O)NCCO)nc2sc(C)c(C)c2c1=O,i,.,.,.,
C=CCNCCCCOc1c(Cl)cc(C)cc1Br,i,0.5,35.0%*,i,
Cc1nnc(NC(=O)c2nc(S(=O)(=O)Cc3ccccc3C)ncc2Cl)s1,i,11.9*,i,i,CHO-K1 ctr=-14.4;KCNQ1 pot spec=62.4*;KCNQ2 pot confirm=77.0*;Kir2-1 sel=-41.4;KCNQ2 W236L pot=35.3%*
COc1ccc2nc(SCC(=O)N(C)CC(=O)Nc3ccc(F)cc3)[nH]c2c1,i,0.71,.,.,
C=C(C(=O)c1ccccc1)C(C)C(=C)C(=O)c1ccccc1,i,.,.,.,
COCCNC(=O)/C(C#N)=C/c1ccc(OC(=O)c2cccs2)c(OC)c1,i,.,i,i,
C(=C\c1ccccc1)/CSc1nnc(-c2ccncc2)n1Cc1ccco1,i,.,.,.,
O=C(CN1C(=O)c2ccccc2C1=O)Nc1ccc(Cl)cn1,i,0.84,.,.,
CCc1nnc(NC(=O)CCC(=O)N2CCN(c3cccc(Cl)c3)CC2)s1,i,.,.,.,
COc1ccc(-c2csc(NCCc3nc4cc(C(=O)NCCCO)ccc4n3Cc3ccc(C)cc3)n2)cc1,i,.,.,.,
CCOc1ccc(NC(=S)N2CCN(S(=O)(=O)c3ccccc3)CC2)cc1,i,.,.,.,
CC1=CC(C)(C)N(C(=O)CSc2nnc(C)s2)c2ccc(C)cc21,i,.,70.5%*,i,
COc1cccc(CCNC(=O)c2cc(COc3c(F)cccc3F)on2)c1,i,.,.,.,
CC(C(=O)N1CCN(Cc2ccc3c(c2)OCO3)CC1)n1cc([N+](=O)[O-])cn1 (centres undefined),i,.,.,.,
SMILES,KCNQ2 inh,KCNQ2 enhance,Kir21 conf inh,HEK293 ctr,others
Cc1ccc(C2Cc3cc(O)c(O)cc3CN2)cc1 (centres undefined),i,.,28.5%*,62.0%*,
CCCCCOc1ccc(Br)cc1CSC(=N)N,i,.,i,i,
C=CCn1c(=S)[nH]c2cc(-c3ccccc3)sc2c1=O,i,2.81,.,.,
CCOc1ccc(C(=O)N/N=C/c2ccc(-c3ccc(S(=O)(=O)Nc4ncccn4)cc3)o2)cc1,i,1.65,.,.,
O=C(CSc1nc2ccccc2s1)NC1CCCc2ccccc21 (centres undefined),i,.,.,.,
COC(=O)c1cccc(NC(=S)Nc2ccc(Cl)c(Cl)c2)c1,i,5.41*,i,i,CHO-K1 ctr=-9.1;KCNQ1 pot spec=1.4*;KCNQ2 pot confirm=-1.2;Kir2-1 sel=-40.4;KCNQ2 W236L pot=i
Cc1ccc(C(C)C)c(OCCCCN2CCNCC2)c1,i,0.18,44.0%*,i,
Cc1ccc(C(=O)c2ccccc2C(=O)Nc2ccccc2)cc1,i,1.66,.,.,
Cc1ccc(-n2nnnc2SCC(=O)N2CCCCC2)cc1,i,.,.,.,
CN(c1ccccc1)S(=O)(=O)c1cc(Cl)ccc1Cl,i,.,.,.,
Cc1ccc(CNC(=O)c2sc3nc4c(c(C(F)(F)F)c3c2N)CCC4)cc1,i,.,.,.,
CCN(CC)CC(O)COC(c1ccccc1)c1ccccc1 (centres undefined),i,0.53,.,.,
CCCCC(O)(c1ccc(OC)cc1)C(CN1CCOCC1)c1ccccc1 (centres undefined),i,0.75,.,.,
COc1ccc(-c2cc(C(=O)NN3CCOCC3)c3ccccc3n2)cc1OC,i,0.26,.,.,
CC1(c2ccccc2)CC(C)(C)N2C(=O)C3(C(C#N)=C(N)Oc4cc(O)ccc43)c3cccc1c32 (centres undefined),i,2.47,.,.,
CCNCc1cc(Cl)c(OCc2ccccc2)c(OCC)c1,i,.,42.5%*,i,
CCN(CC)C(=O)Oc1ccc2ccccc2c1Br,i,.,.,.,
COC(=O)C1=C(C(=O)OC)SC(=C2C(=S)C(C)(C)N(C(=O)C(C)C)c3ccccc32)S1,i,.,.,.,
CC(C)CN(Cc1c(O)ccc2ccccc12)CC(C)C,i,6.48*,i,i,CHO-K1 ctr=-13.3;KCNQ1 pot spec=-12.2;KCNQ2 pot confirm=-29.1;Kir2-1 sel=-41.2
Cc1cccc(OCC(=O)Nc2ccccc2N2CCCCC2)c1,i,.,.,.,
CCOC(=O)C1CCN(c2nc3ccccc3n2CC(=O)c2ccccc2)CC1,i,.,.,.,
CC(=O)N1CCN(C(=O)c2ccc(S(=O)(=O)Nc3cccc(C(F)(F)F)c3)cc2)CC1,i,0.66,i,i,
Fc1ccc(-c2cc(C(F)(F)F)nc(-n3cncn3)n2)cc1,i,6.24*,i,i,CHO-K1 ctr=-11.1;KCNQ1 pot spec=-11.4;KCNQ2 pot confirm=19.1*;Kir2-1 sel=-14.3;KCNQ2 W236L pot=i
COc1cc(/C=C/c2ccc3cccc(O)c3n2)c(Br)cc1O,i,6.37*,i,71.0%*,CHO-K1 ctr=5.7*;KCNQ1 pot spec=-12.1;KCNQ2 pot confirm=-19.3;Kir2-1 sel=-39.9
Nc1nc2ccccc2n1CCOc1ccc(Br)cc1,i,.,20.5%*,129.5%*,
O=C(Nc1ccc(Cl)cc1F)C1CC1c1ccccc1 (centres undefined),i,7.21*,i,i,CHO-K1 ctr=-12.3;KCNQ1 pot spec=28.2*;KCNQ2 pot confirm=18.7*;Kir2-1 sel=-31.4;KCNQ2 W236L pot=i
COc1ccc(N2CCN(c3ncnc4scc(-c5ccc(C)cc5)c34)CC2)cc1,i,3.47,.,.,
